Assays:
Experiment in all cases: log2 ratio of Biotin-Ahx-Ub-VS probe labelling (fragment/DMSO); higher = less target engagement (more negative = stronger competition), active = hit call of the paper (q ≤ 0.05, log2 ratio ≤ -1)
Conditions in all cases: compound concentration: 200 uM; treatment time: 3 h
[1] = molecular target: USP34 (UniProt Q70CQ2)
Method in brief: (§1)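 Each value is an average log2 ratio of fragment to vehicle, tested by unpaired t-test. The underlying Spectronaut label-free quantities were global-median-normalised, and only proteins with ≥2 unique peptides were included. Triplicate HEK293T lysate samples (495 µg) were exposed to fragment at 200 µM or vehicle for 3 h, then to Biotin-Ahx-Ub-VS at 0.5 µM final for 1 h, before NeutrAvidin enrichment of labelled DUBs, LysC and trypsin digestion, and diaPASEF LC-MS/MS.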

[2] = molecular target: T1, USP36 (UniProt Q9P275)
T1 sequence (whole entry): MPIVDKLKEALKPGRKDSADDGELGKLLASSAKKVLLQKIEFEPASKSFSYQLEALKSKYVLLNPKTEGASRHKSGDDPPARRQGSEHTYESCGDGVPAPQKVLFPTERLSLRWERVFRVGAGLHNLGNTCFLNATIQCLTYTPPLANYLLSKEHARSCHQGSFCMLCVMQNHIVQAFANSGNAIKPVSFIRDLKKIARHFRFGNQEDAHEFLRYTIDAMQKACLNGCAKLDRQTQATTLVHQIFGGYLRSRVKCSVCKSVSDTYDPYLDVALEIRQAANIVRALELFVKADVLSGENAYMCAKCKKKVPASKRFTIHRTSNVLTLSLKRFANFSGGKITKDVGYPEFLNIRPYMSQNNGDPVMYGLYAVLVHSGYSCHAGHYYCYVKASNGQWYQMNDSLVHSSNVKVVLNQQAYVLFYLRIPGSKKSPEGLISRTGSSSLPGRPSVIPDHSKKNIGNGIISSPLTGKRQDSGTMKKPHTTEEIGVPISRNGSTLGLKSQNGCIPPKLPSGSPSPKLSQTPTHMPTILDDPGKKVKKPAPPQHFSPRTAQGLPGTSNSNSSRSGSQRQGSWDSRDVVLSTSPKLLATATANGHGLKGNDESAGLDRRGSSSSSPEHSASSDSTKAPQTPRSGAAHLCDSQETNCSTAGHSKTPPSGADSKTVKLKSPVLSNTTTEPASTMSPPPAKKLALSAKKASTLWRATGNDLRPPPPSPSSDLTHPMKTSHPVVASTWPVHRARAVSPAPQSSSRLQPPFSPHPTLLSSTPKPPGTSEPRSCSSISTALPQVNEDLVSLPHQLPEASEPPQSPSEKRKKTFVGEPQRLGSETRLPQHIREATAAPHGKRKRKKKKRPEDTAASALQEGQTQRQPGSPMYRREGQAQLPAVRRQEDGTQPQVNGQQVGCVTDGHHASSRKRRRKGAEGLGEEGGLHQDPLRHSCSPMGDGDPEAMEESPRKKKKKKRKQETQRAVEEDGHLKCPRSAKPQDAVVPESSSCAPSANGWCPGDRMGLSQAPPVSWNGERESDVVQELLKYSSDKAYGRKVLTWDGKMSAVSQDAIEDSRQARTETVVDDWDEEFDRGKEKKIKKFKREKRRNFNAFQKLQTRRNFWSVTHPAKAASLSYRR
Method in brief: as §1

[3] = molecular target: T2, USP38 (UniProt Q8NB14)
T2 sequence (whole entry): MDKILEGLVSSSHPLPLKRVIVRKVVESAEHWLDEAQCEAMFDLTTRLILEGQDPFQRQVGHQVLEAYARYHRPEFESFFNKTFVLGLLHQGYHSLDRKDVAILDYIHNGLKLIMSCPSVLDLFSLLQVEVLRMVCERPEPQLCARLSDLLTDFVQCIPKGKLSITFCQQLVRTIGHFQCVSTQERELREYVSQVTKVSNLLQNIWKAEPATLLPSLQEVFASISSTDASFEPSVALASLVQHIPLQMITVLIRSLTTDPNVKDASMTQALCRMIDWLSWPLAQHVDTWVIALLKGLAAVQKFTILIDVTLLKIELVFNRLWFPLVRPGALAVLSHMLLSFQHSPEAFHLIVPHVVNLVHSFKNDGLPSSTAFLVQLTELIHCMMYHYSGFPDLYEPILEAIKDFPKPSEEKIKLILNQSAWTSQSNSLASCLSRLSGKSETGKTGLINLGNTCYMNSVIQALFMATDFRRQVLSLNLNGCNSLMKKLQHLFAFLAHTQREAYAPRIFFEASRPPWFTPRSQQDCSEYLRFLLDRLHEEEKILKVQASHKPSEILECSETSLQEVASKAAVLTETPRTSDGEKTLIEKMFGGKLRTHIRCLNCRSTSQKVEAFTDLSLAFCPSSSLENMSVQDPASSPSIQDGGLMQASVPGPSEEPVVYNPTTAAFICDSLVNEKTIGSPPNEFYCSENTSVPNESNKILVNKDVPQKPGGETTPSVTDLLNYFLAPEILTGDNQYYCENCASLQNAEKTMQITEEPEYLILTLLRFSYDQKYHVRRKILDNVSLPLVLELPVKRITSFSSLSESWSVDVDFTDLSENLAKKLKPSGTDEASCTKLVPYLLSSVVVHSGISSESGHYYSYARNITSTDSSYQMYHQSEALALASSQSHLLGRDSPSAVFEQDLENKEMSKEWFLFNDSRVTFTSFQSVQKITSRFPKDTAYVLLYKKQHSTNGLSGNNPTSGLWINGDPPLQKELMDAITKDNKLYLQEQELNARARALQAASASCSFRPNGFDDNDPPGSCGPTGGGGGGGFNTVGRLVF
Method in brief: as §1

[4] = molecular target: T3, USP39 (UniProt Q53GS9)
T3 sequence (whole entry): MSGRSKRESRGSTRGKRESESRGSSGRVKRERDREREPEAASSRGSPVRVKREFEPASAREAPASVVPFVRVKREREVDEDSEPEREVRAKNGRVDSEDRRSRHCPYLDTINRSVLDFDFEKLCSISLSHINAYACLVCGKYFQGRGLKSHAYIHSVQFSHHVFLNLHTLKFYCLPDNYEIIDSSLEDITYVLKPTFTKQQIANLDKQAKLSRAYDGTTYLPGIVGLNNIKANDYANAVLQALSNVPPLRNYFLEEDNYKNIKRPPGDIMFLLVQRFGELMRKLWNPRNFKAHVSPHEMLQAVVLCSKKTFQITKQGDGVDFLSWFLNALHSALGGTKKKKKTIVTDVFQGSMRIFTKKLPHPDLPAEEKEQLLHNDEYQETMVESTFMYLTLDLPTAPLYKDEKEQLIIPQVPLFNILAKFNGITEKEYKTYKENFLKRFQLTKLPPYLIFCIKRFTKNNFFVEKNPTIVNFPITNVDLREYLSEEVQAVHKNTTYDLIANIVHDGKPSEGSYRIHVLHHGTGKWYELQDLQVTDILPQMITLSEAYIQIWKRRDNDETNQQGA
Method in brief: as §1

[5] = molecular target: T4, USP4 (UniProt Q13107)
T4 sequence (whole entry): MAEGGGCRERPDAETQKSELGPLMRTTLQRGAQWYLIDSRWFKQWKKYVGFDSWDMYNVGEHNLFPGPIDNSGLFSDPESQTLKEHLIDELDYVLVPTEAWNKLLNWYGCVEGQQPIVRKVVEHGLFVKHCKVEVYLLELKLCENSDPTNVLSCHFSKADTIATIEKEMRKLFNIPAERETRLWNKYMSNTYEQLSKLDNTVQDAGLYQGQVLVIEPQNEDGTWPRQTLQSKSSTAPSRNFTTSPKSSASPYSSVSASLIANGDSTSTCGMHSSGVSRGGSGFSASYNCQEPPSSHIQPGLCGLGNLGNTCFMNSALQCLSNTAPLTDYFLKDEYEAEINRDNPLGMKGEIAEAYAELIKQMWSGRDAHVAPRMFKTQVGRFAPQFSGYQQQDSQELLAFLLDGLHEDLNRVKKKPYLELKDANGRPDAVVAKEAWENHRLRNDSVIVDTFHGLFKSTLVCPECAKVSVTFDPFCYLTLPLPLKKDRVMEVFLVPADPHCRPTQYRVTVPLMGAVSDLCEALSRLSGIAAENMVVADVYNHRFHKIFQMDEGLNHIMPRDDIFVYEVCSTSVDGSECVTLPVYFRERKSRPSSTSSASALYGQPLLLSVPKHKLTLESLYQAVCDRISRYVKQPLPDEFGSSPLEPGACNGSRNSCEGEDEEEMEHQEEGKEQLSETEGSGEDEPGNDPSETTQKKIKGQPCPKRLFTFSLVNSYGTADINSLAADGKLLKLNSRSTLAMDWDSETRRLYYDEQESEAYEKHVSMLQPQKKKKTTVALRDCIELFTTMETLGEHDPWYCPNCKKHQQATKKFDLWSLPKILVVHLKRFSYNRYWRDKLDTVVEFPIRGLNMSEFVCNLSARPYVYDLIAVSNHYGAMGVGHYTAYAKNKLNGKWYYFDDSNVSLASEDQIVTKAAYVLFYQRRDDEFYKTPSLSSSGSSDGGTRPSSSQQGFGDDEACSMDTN
Method in brief: as §1

Measured: log2 ratio of Biotin-Ahx-Ub-VS probe labelling

USP34, sequence (Q70CQ2 whole entry, the tested form may be a part): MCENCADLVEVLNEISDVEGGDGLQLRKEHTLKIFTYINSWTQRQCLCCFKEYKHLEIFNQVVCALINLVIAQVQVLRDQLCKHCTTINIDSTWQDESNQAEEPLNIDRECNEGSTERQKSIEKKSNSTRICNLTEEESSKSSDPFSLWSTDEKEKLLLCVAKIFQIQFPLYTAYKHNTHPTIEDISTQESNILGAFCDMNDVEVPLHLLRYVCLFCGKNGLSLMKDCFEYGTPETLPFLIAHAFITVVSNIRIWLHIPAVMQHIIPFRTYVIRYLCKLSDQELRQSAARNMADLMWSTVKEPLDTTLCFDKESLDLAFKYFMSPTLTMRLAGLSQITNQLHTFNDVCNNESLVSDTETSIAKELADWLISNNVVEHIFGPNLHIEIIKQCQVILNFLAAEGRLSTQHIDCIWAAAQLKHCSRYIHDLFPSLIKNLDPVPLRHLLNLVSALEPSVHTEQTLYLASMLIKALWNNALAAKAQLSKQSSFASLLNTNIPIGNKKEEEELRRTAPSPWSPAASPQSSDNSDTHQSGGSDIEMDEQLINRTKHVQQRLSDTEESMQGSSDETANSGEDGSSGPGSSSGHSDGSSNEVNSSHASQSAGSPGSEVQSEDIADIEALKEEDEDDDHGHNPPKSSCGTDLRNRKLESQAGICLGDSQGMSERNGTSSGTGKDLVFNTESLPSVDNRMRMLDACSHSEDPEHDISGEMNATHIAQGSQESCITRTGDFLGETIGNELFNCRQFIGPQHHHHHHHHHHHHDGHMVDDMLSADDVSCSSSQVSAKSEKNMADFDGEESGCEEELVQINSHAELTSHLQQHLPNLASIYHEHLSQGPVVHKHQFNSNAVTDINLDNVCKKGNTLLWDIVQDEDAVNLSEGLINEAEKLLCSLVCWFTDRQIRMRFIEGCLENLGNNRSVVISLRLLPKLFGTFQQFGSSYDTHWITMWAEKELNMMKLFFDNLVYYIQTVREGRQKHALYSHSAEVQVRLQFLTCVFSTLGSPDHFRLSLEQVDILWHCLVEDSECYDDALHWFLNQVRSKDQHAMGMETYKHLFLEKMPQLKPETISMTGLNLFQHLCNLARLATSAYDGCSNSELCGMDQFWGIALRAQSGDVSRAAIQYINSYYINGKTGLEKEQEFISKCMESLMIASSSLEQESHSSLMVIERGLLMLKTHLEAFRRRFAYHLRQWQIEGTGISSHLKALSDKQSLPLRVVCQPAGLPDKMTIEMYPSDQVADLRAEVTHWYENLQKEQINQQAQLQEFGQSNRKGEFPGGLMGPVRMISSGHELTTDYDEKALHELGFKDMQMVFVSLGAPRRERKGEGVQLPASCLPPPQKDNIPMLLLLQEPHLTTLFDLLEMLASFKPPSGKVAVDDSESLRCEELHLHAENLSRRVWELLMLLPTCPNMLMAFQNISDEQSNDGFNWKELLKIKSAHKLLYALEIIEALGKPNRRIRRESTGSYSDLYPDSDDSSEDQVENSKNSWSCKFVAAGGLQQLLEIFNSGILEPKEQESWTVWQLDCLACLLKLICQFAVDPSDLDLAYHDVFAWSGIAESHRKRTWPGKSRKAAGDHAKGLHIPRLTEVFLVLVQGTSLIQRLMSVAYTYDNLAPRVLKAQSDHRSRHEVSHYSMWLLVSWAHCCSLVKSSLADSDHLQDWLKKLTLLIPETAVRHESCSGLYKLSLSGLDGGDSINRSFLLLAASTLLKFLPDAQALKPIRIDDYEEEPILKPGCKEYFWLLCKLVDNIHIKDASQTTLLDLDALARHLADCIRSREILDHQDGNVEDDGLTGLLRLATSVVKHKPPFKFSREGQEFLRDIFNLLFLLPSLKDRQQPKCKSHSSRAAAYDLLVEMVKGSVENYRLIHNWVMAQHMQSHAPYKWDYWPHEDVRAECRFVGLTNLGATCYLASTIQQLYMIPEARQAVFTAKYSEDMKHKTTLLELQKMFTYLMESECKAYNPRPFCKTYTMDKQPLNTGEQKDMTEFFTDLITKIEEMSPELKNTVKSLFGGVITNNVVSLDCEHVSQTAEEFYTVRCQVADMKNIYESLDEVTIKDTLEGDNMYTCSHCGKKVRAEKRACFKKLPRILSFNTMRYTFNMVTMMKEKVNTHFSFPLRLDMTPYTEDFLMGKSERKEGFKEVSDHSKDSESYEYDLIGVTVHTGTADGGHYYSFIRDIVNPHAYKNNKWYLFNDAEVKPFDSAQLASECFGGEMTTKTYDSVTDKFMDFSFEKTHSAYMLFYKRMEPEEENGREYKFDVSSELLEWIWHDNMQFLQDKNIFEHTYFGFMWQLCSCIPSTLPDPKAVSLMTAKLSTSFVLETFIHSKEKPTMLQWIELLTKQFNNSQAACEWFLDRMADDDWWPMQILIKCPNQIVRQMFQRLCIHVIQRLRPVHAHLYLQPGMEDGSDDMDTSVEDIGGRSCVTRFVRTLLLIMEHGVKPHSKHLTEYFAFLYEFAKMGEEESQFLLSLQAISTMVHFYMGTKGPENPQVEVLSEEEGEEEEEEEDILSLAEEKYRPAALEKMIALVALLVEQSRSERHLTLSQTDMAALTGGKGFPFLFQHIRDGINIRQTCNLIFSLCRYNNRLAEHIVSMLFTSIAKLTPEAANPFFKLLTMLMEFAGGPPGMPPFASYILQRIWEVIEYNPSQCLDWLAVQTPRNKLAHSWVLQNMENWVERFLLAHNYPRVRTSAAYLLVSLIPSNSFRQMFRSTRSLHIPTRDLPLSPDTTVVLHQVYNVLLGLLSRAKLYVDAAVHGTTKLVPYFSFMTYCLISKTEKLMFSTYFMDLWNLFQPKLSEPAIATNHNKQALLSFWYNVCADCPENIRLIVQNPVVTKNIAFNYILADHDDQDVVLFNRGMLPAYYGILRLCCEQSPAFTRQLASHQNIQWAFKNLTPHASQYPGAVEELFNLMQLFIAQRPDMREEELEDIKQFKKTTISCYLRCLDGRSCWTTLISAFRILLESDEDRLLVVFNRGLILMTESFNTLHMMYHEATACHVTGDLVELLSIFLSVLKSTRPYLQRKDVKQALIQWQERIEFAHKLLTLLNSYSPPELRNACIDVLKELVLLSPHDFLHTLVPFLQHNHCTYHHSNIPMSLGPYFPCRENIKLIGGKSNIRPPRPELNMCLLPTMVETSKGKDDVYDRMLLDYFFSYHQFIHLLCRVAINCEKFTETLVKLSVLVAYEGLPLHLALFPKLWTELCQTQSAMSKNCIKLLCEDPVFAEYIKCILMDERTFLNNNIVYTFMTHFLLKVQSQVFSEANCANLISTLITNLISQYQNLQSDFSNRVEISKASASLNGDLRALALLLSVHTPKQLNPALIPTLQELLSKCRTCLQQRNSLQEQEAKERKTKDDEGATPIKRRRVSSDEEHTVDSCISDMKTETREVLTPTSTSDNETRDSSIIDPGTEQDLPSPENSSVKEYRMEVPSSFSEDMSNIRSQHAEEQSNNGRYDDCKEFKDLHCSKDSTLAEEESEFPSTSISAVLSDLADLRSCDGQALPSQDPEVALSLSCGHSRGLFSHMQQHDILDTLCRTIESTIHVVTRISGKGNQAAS

Cl.Cn1nccc1C(NC(=O)CCl)c1ccccc1 (stereo not given)
inactive: [1] -0.0966 | [2] 0.193 | [3] -0.0261 | [4] 0.0185 | [5] -0.116
